# Screening results deposited in PubChem BioAssay by several laboratories.
# 697 NFkB inh = inhibitors of PMA/ionomycin-induced NF-kB reporter, 697 cells, primary screen, B-cell NF-kB inhibitor project, cell-based, luminescence, uHTS. 697 B-cell NF-kB luciferase reporter, 16 h. inhibition, % at 4 µM. actives 0.33% (n = 330,000). AID 435022, 2010; in the data active = inhibition above about 35%
# Shn3 3UTR inh = reduction of Shn3 3'UTR firefly luciferase signal, primary screen, Schnurri-3 inhibitor project, cell-based, Clone20 osteoblasts, set 2; Clone20 osteoblast Shn3 3'UTR firefly luciferase, 24 h; inhibition, % at 12.5 µM; actives 0.52% (n = 360,000);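 active = mean inhibition of at least 75% with every replicate also reaching 75%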;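 also: 0% = median of neutral control wells and 100% = pilot-screen positive control compound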
# Gli-Sufu block = Gli-Sufu pathway antagonists, primary screen, luciferase luminescence, Sufu-KO-LIGHT cells, uHTS. actives 0.74% (n = 340,000). inhibition, % at 5 µM. AID 588413, 2011. Sufu-KO-LIGHT fibroblasts, Gli luciferase reporter luminescence;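 active = inhibition above about 55%, limit read from the data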;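 also: 0% = DMSO-treated cells and 100% = wells with medium but no cells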
# Mdm2-MdmX inh = inhibitors of human Mdm2-MdmX association, primary screen, cell-based, luminescence, split luciferase, SaOS-2, uHTS; Protein Mdm4 (Homo sapiens) + E3 ubiquitin-protein ligase Mdm2 (Homo sapiens), …; inhibition, % at 8 µM; actives 3% (n = 330,000); SaOS-2 split-luciferase Mdm2/MdmX complementation;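 active = inhibition of at least 50% at 8 µM in the primary screen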
# Jurkat NFkB inh = inhibitors of induced NF-kB luciferase reporter, primary screen, TCR NF-kB activation inhibitor project, cell-based, luminescence, uHTS | Jurkat, PMA/ionomycin-induced NF-kB luciferase reporter | inhibition, % at 4 µM | actives 0.53% (n = 330,000) | AID 435003, 2010; in the data active = inhibition above about 50%
# Mdm2-MdmX conf = Mdm2-MdmX complex disruptors, retested hits, confirmation, luminescence, single concentration. actives 55% (n = 10,000). Mdm2-MdmX binding, luminescent assay. shares compounds with Mdm2-MdmX inh. inhibition, % at 8 µM. AID 489028, 2010; in the data active = inhibition above about 40%
# FLuc counter = full-length luciferase signal inhibition, confirmation, counter-screen for Mdm2/MdmX interaction inhibitor project, cell-based, single concentration, SaOS-2; SaOS-2 full-length luciferase counterscreen, luminescence; shares compounds with Mdm2-MdmX inh; actives 77% (n = 6,200); inhibition, % at 8 µM; AID 504607, 2011;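 active = mean inhibition at 8 µM reaching about 37%, which flags the compound as non-specific, limit read from the data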;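 also: p53-null SaOS-2 cells with luciferase driven by a doxycycline-inducible promoter; compound on cells about two nights before reading with doxycycline added after day one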
# * hit, by the source's call; . = no result given. Hits are enriched below; roughly 3.8% of the tested compounds scored in any of these assays.
SMILES,697 NFkB inh,Shn3 3UTR inh,Gli-Sufu block,Mdm2-MdmX inh,Jurkat NFkB inh,Mdm2-MdmX conf,others
O=c1cc(-c2ccccc2)[nH]n1-c1ccc([N+](=O)[O-])cc1,-18,21,-19,55*,-2,6,
O=C(CN1CCN(Cc2ccc(Cl)cc2)CC1)N/N=C/c1c[nH]c2ccccc12,6,6,-3,34,22,.,
CCOC(=O)CC(=O)CSc1nnc2c(n1)[nH]c1ccccc12,-81,-40,-8,8,-21,.,
CCN1CCN(c2cc(C)c3cc(NC(=S)N4CCN(c5ccccc5F)CC4)ccc3n2)CC1,2,17,-1,80*,-10,45*,FLuc counter=60*
COc1cccc(Cl)c1NC(=O)N1CCN(c2cc(C)nc3ccccc23)CC1,19,18,40,55*,20,24,
Clc1ccc(/C=N/N2CCN(Cc3ccccc3Cl)CC2)cc1,-6,15,6,3,5,.,
NC(=O)c1nsc(C(=O)N(c2cccc(F)c2)C(C(=O)NC2CCCC2)c2ccco2)c1N (centres undefined),-7,11,-1,33,-16,.,
Fc1ccc(Nc2nc(N3CCOCC3)nc(N3CCOCC3)n2)cc1,-6,5,37,33,-15,.,
C[C@@]12CCC=C[C@H]1[C@H](c1ccc3ccccc3c1Br)N(Cc1ccccc1)C2=O,-2,14,2,50*,7,9,
O=C(COc1ccc(S(=O)(=O)N2CCOCC2)cc1)Nc1ccc2c(c1)OCCO2,12,12,40,5,8,.,
Oc1[nH]c2ccccc2c1N=NC(=S)NCC1CCCO1 (centres undefined),12,3,-5,11,3,.,
Cn1nnnc1Sc1ccc([N+](=O)[O-])cc1Cl,24,-3,5,-19,3,.,
COc1ccc(Cl)cc1NC(=O)COc1ccc(S(=O)(=O)N2CCOCC2)cc1C,12,-10,-8,68*,5,18,
COc1ccc(-c2nc(CN3CCN(c4cc(C)nc(C)c4)CC3)c(C)o2)c2ccccc12,-15,13,5,97*,-5,48*,FLuc counter=34
COc1ccc(-c2nc(NC(=O)C3CCN(c4nc5ccccc5o4)CC3)sc2C)cc1,-13,54,26,51*,18,29,
Cc1ccc(C)c(N2CCN(C(=O)C3CCCN(c4ncnc5c4nc4n5CCCCC4)C3)CC2)c1 (centres undefined),-51,24,43,35,1,.,
Cc1cccc(C)c1NC(=O)Cn1nnc(-c2ccc(N3CCOCC3)cc2)n1,-11,0,-12,70*,-14,20,
O=C(NC1CCCCC1)C(c1ccco1)N(CCc1ccccc1)C(=O)C(F)(F)F (centres undefined),16,10,0,11,9,.,
COCCn1nnnc1C(C(C)C)N(Cc1cccnc1)Cc1ccccc1Cl (centres undefined),-110,-7,6,65*,-25,4,
COC(=O)c1ccc(C2c3[nH]c4ccccc4c3C[C@H]3C(=O)N(C)CC(=O)N23)cc1 (some centres undefined),-15,5,-2,3,-27,.,
CSc1c(CC(=O)Nc2ccc(F)cc2)n(Cc2ccccc2)c2ccccc12,14,24,20,86*,9,18,
Cc1ccc(NS(=O)(=O)c2ccc(Cl)c(NC(=S)NC(=O)C3CCCCC3)c2)cc1Cl,1,3,-2,72*,-6,24,
Cc1cc(C)cc(-n2ncc3c2CCCC3NC(=O)C2(C(N)=O)CC2)c1 (centres undefined),-40,39,8,4,17,.,
NS(=O)(=O)c1ccc(CCNC(=O)c2cc(-c3ccc(Br)cc3)nc3ccccc23)cc1,-5,7,2,40,-17,.,
